From the supplement of paper PMC3342239
Counter-ions that a name gives are not always drawn.

test system: Saccharomyces cerevisiae; assay: fraction of cells in G1 phase (DNA content, flow cytometry); higher = more cells with unreplicated DNA (G1 delay); settings: temperature: 30 C; YPD; JTY2953 pdr5 snq2 (sensitized); drug added to: cultures diluted from stationary phase; 6-7 h
Procedure, shortened: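 S. cerevisiae in YPD at 30°C was dosed with library drugs, using a final 20 µg/ml for sensitized JTY2953 diluted 1∶200 from overnight and fixed at 6–7 h, or dosing dividing JTY2953 (fixed at 6 h) and BY4741 (fixed at 4.33 h). Ethanol-fixed, SYTOX Green-stained cells were read by flow cytometry (10,000 events). The G1 fraction is taken as the Dean-Jett-Fox G1 peak area divided by the G1 and G2/M areas combined.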

| SMILES | fraction of cells in G1 phase |
| --- | --- |
| CCCCc1nc(Cl)c(CO)n1Cc1ccc(-c2ccccc2-c2nnn[nH]2)cc1 [Losartan potassium] (43.3825 µM) | 0.487 |
| COc1ccc2cc([C@H](C)C(=O)O)ccc2c1 [Naproxen] (86.8561 µM) | 0.514 |
| CCC(=O)O[C@@H](O[P@](=O)(CCCCc1ccccc1)CC(=O)N1C[C@H](C2CCCCC2)C[C@H]1C(=O)O)C(C)C [Fosinopril] (35.4813 µM) | 0.501 |
| N=C(N)N/N=C/c1c(Cl)cccc1Cl [Guanabenz acetate] (86.548 µM) | 0.488 |
| CC[C@H]1OC(=O)[C@H](C)[C@@H](O[C@H]2C[C@@](C)(OC)[C@@H](O)[C@H](C)O2)[C@H](C)[C@@H](O[C@@H]2O[C@H](C)C[C@H](N(C)C)[C@H]2O)[C@](C)(O)C[C@@H](C)CN(C)[C@H](C)[C@@H](O)[C@]1(C)O [Azithromycin] (26.7021 µM) | 0.471 |
| C[C@@H](O)[C@@H]1NC(=O)[C@H](CCCCN)NC(=O)[C@@H](Cc2c[nH]c3ccccc23)NC(=O)[C@H](Cc2ccccc2)NC(=O)[C@@H](NC(=O)[C@H](N)Cc2ccccc2)CSSC[C@@H](C(=O)N[C@H](CO)[C@@H](C)O)NC1=O [Octreotide] (19.6221 µM) | 0.478 |
| COC(=O)C1=C(C)NC(C)=C(C(=O)OC)C1c1ccccc1[N+](=O)[O-] [Nifedipine] (57.7463 µM) | 0.551 |
| Oc1ccc(C2CNCCc3c2cc(O)c(O)c3Cl)cc1 (stereo unspecified) [Fenoldopam mesylate] (65.41 µM) | 0.533 |
| C=CCc1ccccc1OCC(O)CNC(C)C (stereo unspecified) [Alprenolol HCl] (80.2066 µM) | 0.52 |
| Nc1ccn([C@@H]2O[C@H](CO)[C@@H](O)C2(F)F)c(=O)n1 [Gemcitabine HCl] (75.9871 µM) | 0.49 |
| COc1ccc2cc(CCC(C)=O)ccc2c1 [Nabumetone] (87.6065 µM) | 0.535 |
| CC[C@H](C)C(=O)O[C@H]1CCC=C2C=C[C@H](C)[C@H](CC[C@@H]3C[C@@H](O)CC(=O)O3)[C@H]21 [Mevastatin] (51.2132 µM) | 0.502 |
| O=c1[nH]cnc2c1ncn2[C@H]1CC[C@@H](CO)O1 [Didanosine] (84.6625 µM) | 0.514 |
| CCCc1nn(C)c2c(=O)[nH]c(-c3cc(S(=O)(=O)N4CCN(C)CC4)ccc3OCC)nc12 [Sildenafil] (42.142 µM) | 0.503 |
| C#Cc1cccc(Nc2ncnc3cc(OCCOC)c(OCCOC)cc23)c1 [Erlotinib] (50.8329 µM) | 0.527 |
| N#Cc1ccc(C(c2ccc(C#N)cc2)n2cncn2)cc1 [Letrozole] (70.099 µM) | 0.519 |
| COC(=O)Nc1nc2cc([S+]([O-])c3ccccc3)ccc2[nH]1 (stereo unspecified) [Oxfendazole] (63.421 µM) | 0.536 |
| COc1ccc(/C=C/C(=O)Nc2ccccc2C(=O)O)cc1OC [Tranilast] (61.0986 µM) | 0.546 |
| CC[C@H]1OC(=O)[C@H](C)[C@@H](O[C@H]2C[C@@](C)(OC)[C@@H](O)[C@H](C)O2)[C@H](C)[C@@H](O[C@@H]2O[C@H](C)C[C@H](N(C)C)[C@H]2O)[C@](C)(O)C[C@@H](C)/C(=N\OCOCCOC)[C@H](C)[C@@H](O)[C@]1(C)O [Roxithromycin] (23.8929 µM) | 0.472 |
| CCC[C@@H]1C[C@@H](C(=O)N[C@@H]([C@H]2O[C@H](SC)[C@H](O)[C@@H](O)[C@H]2O)[C@H](C)Cl)N(C)C1 [Clindamycin HCl] (47.0598 µM) | 0.505 |
| COC(=O)[C@@H]1[C@H]2C[C@H]3c4[nH]c5ccccc5c4CCN3C[C@@H]2CC[C@@H]1O [Yohimbine HCl] (51.164 µM) | 0.524 |
| COc1ccc2[nH]c([S@@+]([O-])Cc3ncc(C)c(OC)c3C)nc2c1 [Esomeprazole potassium] (57.9 µM) | 0.522 |
| CCCCN1CCCCC1C(=O)Nc1c(C)cccc1C (stereo unspecified) [Bupivacaine HCl] (69.3393 µM) | 0.447 |
| CCOC(=O)c1ncn2c1CN(C)C(=O)c1cc(F)ccc1-2 [Flumazenil] (65.9423 µM) | 0.507 |
| CC[C@@]1(O)C(=O)OCc2c1cc1n(c2=O)Cc2cc3cc(O)ccc3nc2-1 [10-hydroxycamptothecin] (54.8906 µM) | 0.499 |
| CN1C(C(=O)Nc2ccccn2)=C(O)c2ccccc2S1(=O)=O [Piroxicam] (60.3587 µM) | 0.505 |
